Compounds without any hit were thinned out: in the full panel of roughly 79,000, 15% have a hit. The source made the active and inactive calls. No stated cut-off is given here; in the data, active means growth inhibition above about 70%; inactive means the rest.
How the values were obtained:
[1] = NCI Yeast Anticancer Drug Screen. Data for the rad52 strain (AID 147);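 further: 0% = growth of vehicle-treated control cultures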; details: S. cerevisiae rad52 mutant growth inhibition, hits give high values
In short: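 Compounds are applied to a genetically defined yeast strain lacking normal DNA damage repair, and inhibition of growth is expressed relative to cultures given vehicle only.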

[2] = NCI Yeast Anticancer Drug Screen. Data for the wt1 strain (AID 149);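 further: 0% = growth of vehicle-treated wt1 cultures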; details: S. cerevisiae wt1 strain (SPY 50644) growth inhibition, hits give high values
In short: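 wt1 strain grown with compound or vehicle; inhibition taken from the growth difference.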

[3] = NCI Yeast Anticancer Drug Screen. Data for the rad50EPP+ strain (AID 151);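 further: 0% = growth of vehicle-treated control cultures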; details: S. cerevisiae rad50 mutant strain, hits give high values
In short: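 Compounds were applied to the rad50EPP+ yeast strain, which bears a defined DNA repair alteration, and growth inhibition was determined relative to vehicle-treated cultures.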

[4] = NCI Yeast Anticancer Drug Screen. Data for the mgt1 strain (AID 153); details: S. cerevisiae mgt1 mutant growth inhibition, hits give high values
In short: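 Strain: mgt1 yeast, one of a set carrying defined DNA damage repair or cell cycle control alterations. Compound-treated growth compared with vehicle.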

[5] = NCI Yeast Anticancer Drug Screen. Data for the rad50 strain (AID 155);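 further: 0% = growth of vehicle-only cultures of the same strain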; details: S. cerevisiae rad50 strain growth inhibition, hits give high values
In short: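 DNA repair mutant yeast, compound exposure, growth read-out; inhibition is taken relative to vehicle.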

[6] = NCI Yeast Anticancer Drug Screen. Data for the mec2-1 strain (AID 157); details: S. cerevisiae mec2-1 strain, hits give high values
In short: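 Strain: mec2-1 (DNA repair/cell cycle alteration). Compound exposure, then growth measured; inhibition expressed relative to vehicle.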

[7] = NCI Yeast Anticancer Drug Screen. Data for the rad14 strain (AID 159);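 further: 0% = growth of vehicle-treated control cultures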; details: S. cerevisiae rad14 strain growth inhibition, hits give high values
In short: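 DNA repair-defective yeast, compound-exposed; % growth inhibition derived by comparison with vehicle-treated controls.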

[8] = NCI Yeast Anticancer Drug Screen. Data for the sgs1 mgt1 strain (AID 161);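 further: 0% = growth of cultures given vehicle only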; details: S. cerevisiae sgs1 mgt1 strain, hits give high values
In short: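 Mutant yeast exposed to compound; growth scored against vehicle-only wells.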

[9] = NCI Yeast Anticancer Drug Screen. Data for the CLN2oe strain (AID 163);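 further: 0% = growth of vehicle-only control cultures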; details: S. cerevisiae CLN2oe strain, hits give high values
In short: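 Growth of a genetically modified yeast strain is measured after compound exposure and compared with cultures given vehicle alone.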

[10] = NCI Yeast Anticancer Drug Screen. Data for the cln2 rad14 strain (AID 165);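 further: 0% = growth equal to vehicle treated cultures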; details: S. cerevisiae cln2 rad14 strain, hits give high values
In short: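 Compounds are applied to the cln2 rad14 yeast strain, and growth is then compared with that of vehicle-treated cultures to give inhibition.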

[11] = NCI Yeast Anticancer Drug Screen. Data for the bub3 strain (AID 167); details: S. cerevisiae bub3 mutant strain, hits give high values
In short: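 In this screen, a yeast mutant lacking normal mitotic checkpoint function is challenged with compound. Relative growth versus vehicle gives the inhibition value.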

[12] = NCI Yeast Anticancer Drug Screen. Data for the wt2 strain (AID 169);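 further: 0% = growth of vehicle-treated yeast cultures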; details: S. cerevisiae wt2 strain growth inhibition, hits give high values
In short: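 This strain belongs to a panel of yeast strains with defined genetic alterations in DNA damage repair or cell cycle control. Compounds are applied, and growth inhibition is measured against vehicle-treated cultures.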

[13] = NCI Yeast Anticancer Drug Screen. Data for the mlh1 strain (AID 171);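 further: 0% = growth of vehicle-treated control cultures of the same strain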; details: S. cerevisiae mlh1 strain growth inhibition, hits give high values
In short: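 Growth of the mutant yeast strain after compound exposure, expressed as inhibition relative to vehicle-only controls.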

[14] = NCI Yeast Anticancer Drug Screen. Data for the sgs1 strain (AID 173);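 further: 0% = growth of vehicle-only control cultures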; details: S. cerevisiae sgs1 mutant, hits give high values
In short: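 Growth of a yeast strain bearing a defined genetic alteration is measured after compound treatment. Inhibition is expressed relative to vehicle-only controls.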

[15] = NCI Yeast Anticancer Drug Screen. Data for the mlh1 rad18 strain (AID 175); details: S. cerevisiae mlh1 rad18 strain growth inhibition, hits give high values
In short: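 Read-out is yeast growth inhibition, calculated against vehicle-only controls. The compound was applied to a strain engineered with DNA damage repair alterations.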

[16] = NCI Yeast Anticancer Drug Screen. Data for the rad18 strain (AID 177); details: S. cerevisiae rad18 mutant growth inhibition, hits give high values
In short: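 Growth of the mutant yeast strain after compound exposure, normalised to vehicle-only cultures.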

[17] = at 5.0 µM (retest, dose inferred, filed as 0.5)
[18] = at 50.0 µM (retest, dose inferred, filed as 5.0)

Measured: growth inhibition

CCC(=O)Oc1c(Cl)cc(Cl)c2ccccc12
active: [15]; [18] 77% | [16]; at 100.0 µM 73%
inactive: [1]; at 1.2 µM -2% | [1]; at 3.7 µM -2% | [1]; at 11.0 µM -1% | [1]; at 33.0 µM 4% | [1]; at 100.0 µM 54% | [2]; at 1.2 µM -4% | [2]; at 3.7 µM -4% | [2]; at 11.0 µM -4% | [2]; at 33.0 µM -6% | [2]; at 100.0 µM 13% | [3]; at 1.2 µM -2% | [3]; at 3.7 µM 4% | [3]; at 11.0 µM 10% | [3]; at 33.0 µM 15% | [3]; at 100.0 µM 49% | [4]; at 1.2 µM -8% | [4]; at 3.7 µM -10% | [4]; at 11.0 µM -2% | [4]; at 33.0 µM 3% | [4]; at 100.0 µM 28% | [5]; at 1.2 µM -5% | [5]; at 3.7 µM -4% | [5]; [17] 8% | [5]; at 11.0 µM -1% | [5]; at 33.0 µM 5% | [5]; [18] -53% | [5]; at 50.0 µM 20.1% | [5]; at 100.0 µM 35% | [6]; at 1.2 µM -2% | [6]; at 3.7 µM -2% | [6]; [17] -9% | [6]; at 11.0 µM -2% | [6]; at 33.0 µM 0% | [6]; [18] -1% | [6]; at 50.0 µM -8.5% | [6]; at 100.0 µM 32% | [7]; at 1.2 µM -7% | [7]; at 3.7 µM -4% | [7]; at 11.0 µM 0% | [7]; at 33.0 µM 9% | [7]; at 100.0 µM 39% | [8]; [17] -9% | [8]; [18] 49% | [8]; at 50.0 µM 32% | [9]; at 1.2 µM -5% | [9]; at 3.7 µM -2% | [9]; at 11.0 µM -7% | [9]; at 33.0 µM -6% | [9]; at 100.0 µM 22% | [10]; [17] -16% | [10]; [18] 18% | [10]; at 50.0 µM 15.2% | [11]; at 1.2 µM -4% | [11]; at 3.7 µM -6% | [11]; [17] 2% | [11]; at 11.0 µM -9% | [11]; at 33.0 µM -12% | [11]; [18] -5% | [11]; at 50.0 µM 12.1% | [11]; at 100.0 µM 3% | [12]; at 1.2 µM -4% | [12]; at 3.7 µM -5% | [12]; at 11.0 µM -5% | [12]; at 33.0 µM -5% | [12]; at 100.0 µM 20% | [13]; at 1.2 µM -2% | [13]; at 3.7 µM -2% | [13]; at 11.0 µM 0% | [13]; at 33.0 µM 10% | [13]; at 100.0 µM 38% | [14]; at 1.2 µM -4% | [14]; at 3.7 µM -3% | [14]; at 11.0 µM 2% | [14]; at 33.0 µM 9% | [14]; at 100.0 µM 43% | [15]; [17] -10% | [15]; at 50.0 µM 10.9% | [16]; at 1.2 µM -3% | [16]; at 3.7 µM 1% | [16]; at 11.0 µM 1% | [16]; at 33.0 µM 5%

Reference: PubChem BioAssay (NCI)
